# SMN2 splice enh: increases expression of the SMN2 splice variant; AID 1458; Potency, µM (top dose mostly 46.1 µM), without a hit: top-dose activity change, positive = activation, usual class: activators; HEK293 SMN2-luciferase splicing reporter, luminescence, 30-36 h; actives 2.8% (n = 210,000); also: % of control where 0% means no effect; nearly all actives have a fitted effect of over 55% in size
#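 HEK293 cells carry an SMN2 […]–luciferase reporter in which exon 7 inclusion puts luciferase in frame. Cells were plated 10-12 h before compound addition, then incubated 30-36 h at 37C. ONE-Glo luminescence was read; sodium butyrate at 4.5 mM final served as control.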
# NPC1 prom act: activators of NPC1 promoter; Huh7 NPC1 promoter luciferase reporter, 24 h; Potency, µM (titrated, usually from 9.22 µM), inactives show at the highest dose activation, actives largely listed as activators; actives 2.4% (n = 320,000); AID 485313; also: % of control where 0% means no effect; nearly all actives have a fitted effect of over 60% in size
#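 Compounds in DMSO were transferred onto Huh7 NPC1-luciferase reporter cells pre-incubated 2 h; after 24 h at 37 °C, Amplite reagent was dispensed and luminescence recorded 10 min later.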
# Rab9 promoter act: Rab9 promoter activation; Huh7 Rab9 promoter-luciferase reporter, luminescence, 24 h; Potency, µM (series often up to 9.22 µM), for inactives: top-dose activation, negative = inhibition, hits mostly activators; actives 2.8% (n = 320,000); AID 485297; also: % of control where 0% means no effect; nearly all actives have a fitted effect of over 60% in size
#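 Rab9 promoter-driven luciferase in stably transfected Huh7 cells; 1500 cells/well rested 2 h, exposed to compound in DMSO for 24 h at 37 °C, 5% CO2. Luminescence read 10 min after adding luciferase reagent at ambient temperature.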
# ELG1 genotox: induces genotoxicity in HEK293T cells with luciferase-tagged ELG1 | HEK293T ELG1-luciferase reporter, luminescence, 16 h | Potency, µM (titrated, usually from 46 µM), without a hit: top-dose activity change, positive = activation, hits mostly activators | actives 1.3% (n = 330,000); also: % of control where 0% means no effect; nearly all actives have a fitted effect of over 60% in size
#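 DMSO vehicle served as control against compound-treated ELG1-luciferase HEK293T cells; exposure lasted 16 hr at 37 °C and 5% CO2, followed by ONE-Glo luminescence detection after 30 min.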
# FLuc modulator: counter-screen for miR-21 project: firefly luciferase inhibitors or activators; purified FLuc, Km substrates, luminescence inhibition; Potency, µM (highest dose often 57.5 µM), inactives show top-dose activity change, negative = inhibition, usual class: inhibitors; actives 6.9% (n = 360,000); AID 588342;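 also: plate controls were vehicle for no effect and reference inhibitor for full effect; nearly all actives have a fitted effect of over 55% in size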
# Target sequence (P08659 whole entry, looked up): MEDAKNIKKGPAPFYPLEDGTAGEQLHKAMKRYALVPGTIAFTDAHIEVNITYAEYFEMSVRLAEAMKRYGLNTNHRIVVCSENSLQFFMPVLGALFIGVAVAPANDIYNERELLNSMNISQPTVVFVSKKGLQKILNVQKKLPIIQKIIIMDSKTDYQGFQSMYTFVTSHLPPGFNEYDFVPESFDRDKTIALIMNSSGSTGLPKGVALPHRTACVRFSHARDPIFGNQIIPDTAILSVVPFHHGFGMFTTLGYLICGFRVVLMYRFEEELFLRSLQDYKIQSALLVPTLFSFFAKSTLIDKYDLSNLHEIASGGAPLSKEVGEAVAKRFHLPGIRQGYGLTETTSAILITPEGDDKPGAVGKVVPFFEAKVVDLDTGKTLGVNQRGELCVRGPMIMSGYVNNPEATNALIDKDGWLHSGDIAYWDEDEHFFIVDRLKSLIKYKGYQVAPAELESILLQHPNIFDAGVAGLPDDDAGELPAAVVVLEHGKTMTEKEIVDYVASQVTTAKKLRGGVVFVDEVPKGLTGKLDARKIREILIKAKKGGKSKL
#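 Biochemical qHTS of compounds, final roughly 60 µM downward over six points, against 10 nM purified firefly luciferase using Km concentrations of substrates (10 uM D-luciferin, 10 uM ATP) in Tris acetate pH 7.5 buffer; luminescence output.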
# Numbers without * were called inactive; ? = inconclusive; nt = no result given; [ ] = another dose, or the depositor's remark. Compounds with a hit are over-represented: about 7.4% of the library has one in this group of screens. Calls follow the shape of the dose curve; as a rule, active = well fitted curve in the direction sought with a large enough effect; inconclusive = small, poorly fitted or top-dose-only effect, or another doubt; inactive = no such curve, though single readings can be large; an effect the other way counts as inactive or inconclusive. Potency is read from the fitted curve at half-maximal effect.
SMILES,SMN2 splice enh,NPC1 prom act,Rab9 promoter act,ELG1 genotox,FLuc modulator
Cc1ccc(SCCC(=O)N2CCOCC2)cc1,?,26.0%,23.4%,8.4%,?
CN(C(=O)CSc1nnc(C2CC2)n1C1CC1)C1(C#N)CCCCC1,nt,-6.9%,4.5%,0.4%,nt
O=C(CCCN1C(=O)/C(=C\c2ccco2)SC1=S)Nc1ccc2ccccc2c1,264.6%,4.0%,0.0%,0.0%,-0.7%
COc1ccc(/C=C2\Oc3ccccc3C2=O)cc1,nt,nt,nt,2.31µM*,nt
Cc1cccc(-n2ncc3c(N(C)Cc4ccccc4)ncnc32)c1,nt,3.98µM*,3.55µM*,?,2.39µM*
Cc1c(C(=O)N2CCC(C)CC2)c(S(=O)(=O)NCc2ccc(Br)cc2)c(C)n1C,nt,nt,nt,nt,0.7%
C[C@@H]1[C@H]2[C@@H](O[C@@H]3O[C@H](CO)[C@@H](O)[C@H](O)[C@H]3O)OC=C(C(=O)O)[C@H]2C[C@@H]1O,nt,-2.9%,-0.3%,-9.5%,1.9%
COc1ccc(S(=O)(=O)NCC(c2ccc(N(C)C)cc2)N2CCc3ccccc32)cc1F (stereo not given),nt,nt,nt,nt,0.7%
CC(=O)Nc1ccc(NC(=O)CSc2ccc3nnc(-c4ccccn4)n3n2)cc1,nt,-3.1%,0.7%,9.3%,3.3%
O=C(COc1ccc2c(c1)CCC2)N1CCc2ccccc21,?,2.82µM*,1.12µM*,11.6µM*,5.36µM*
c1cnc2c(OCc3nc4ccccc4[nH]3)cccc2c1,11.2µM*,3.98µM*,2.24µM*,?,9.53µM*
COc1ccc(-c2csc(Nc3cccnc3)n2)cc1,6.7%,nt,nt,nt,6.01µM*
Cc1ccc(OCC(=O)Nc2ccc3c(c2)CCC3)c([N+](=O)[O-])n1,17.0%,23.6%,23.0%,?,26.9µM*
Cc1c(C(=O)NCc2cccnc2)sc2nc(-c3ccc(F)cc3)cn12,-78.3%,25.3%,16.4%,?,19µM*
Cc1ccc[n+](CC(=O)Nc2c(Cl)cc(Cl)cc2Cl)c1,nt,11.2%,23.9%,11.3%,19µM*
COC(=O)CCC(=O)NC(=S)Nc1ccccc1F,-3.5%,-2.3%,-1.2%,6.1%,-0.5%
Cc1cccc(NC(=O)/C(C#N)=C\c2cccnc2)c1,-12.4%,-0.2%,-1.9%,-1.8%,?
CCOC(=O)c1nn(-c2ccc(C)cc2)c(=O)cc1OCC(=O)Nc1cccc(C)c1,nt,1.9%,-6.1%,0.0%,-0.7%
S=C(Nc1ccccc1Cl)N(Cc1ccccc1)Cc1ccccn1,-21.2%,1.3%,-2.3%,-9.9%,-8.6%
Cn1ncc2c1ncn1nc(CCc3ccccc3)nc21,?,0.794µM*,1.26µM*,?,7.57µM*
Cc1ccc(-c2csc3nc(C)n(-n4c(C)ccc4C)c(=O)c23)o1,-9.7%,-2.2%,1.1%,-0.9%,?
CCOc1ccc(Oc2nc(NCC(C)C)nc(OC)n2)nn1,22.8%,-0.9%,-0.7%,?,0.9%
O=C(CNC(=O)c1ccccc1F)N/N=C/c1cccnc1,nt,10.2%,24.1%,8.1%,-13.6%
COCCNC(=O)c1cc(-c2cccs2)on1,16.8%,23.8%,3.16µM*,14.6µM*,?
Clc1ccc2nc(-c3ccc(Br)s3)cn2c1,0.708µM*,19.0%,?,0.411µM*,0.338µM*
SMILES,SMN2 splice enh,NPC1 prom act,Rab9 promoter act,ELG1 genotox,FLuc modulator
COCCNc1nnc(SC(C)C(=O)Nc2c(C)n(C)n(-c3ccccc3)c2=O)s1 (stereo not given),nt,-3.5%,-0.5%,-2.4%,6.8%
Cc1cc(SCC(=O)NC2(C#N)CCCCC2)nc2c(C)cccc12,nt,-0.2%,-2.6%,2.4%,-7.0%
c1ccc(Nc2nc(-c3ccncc3)cs2)cc1,?,-0.2%,4.3%,15.2%,?
Cc1ccc(C)c2sc(NC(=O)c3nc4ccccc4s3)nc12,21.0%,0.4%,-1.7%,2.5%,2.4%
CCOc1cc2sc(N3CCC(C(=O)Nc4ccccc4C(=O)OC)CC3)nc2cc1Br,7.9%,nt,nt,nt,-1.6%
COc1ccc(Cn2c(SCC#N)nc3ccc(N4CCOCC4)cc3c2=O)cc1,?,3.55µM*,3.55µM*,?,?
CN(C)c1ccc(N=Nc2ccccc2C(=O)OCC(=O)N(C)c2ccccc2)cc1,?,24.3%,22.6%,-1.8%,1.35µM*
CCOc1ccc(CCNCc2c(C(=O)O)n(Cc3ccc(C)cc3)c3cc(OC)ccc23)cc1,nt,nt,nt,nt,-10.3%
CSC(=S)N/N=C/c1ccc(N(C)C)cc1,27.9%,11.1%,23.0%,?,2.69µM*
Sc1nnc(-c2ccc(Cl)cc2)n1Cc1ccccc1,nt,0.8%,-4.4%,-1.3%,-0.4%
COc1ccc(C(=O)Nc2ccc3c(c2)Cc2ccccc2-3)cc1,-18.2%,-0.5%,-0.1%,2.0%,3.0%
Cc1ccc(Nc2nc(N)nc(CSc3ncccn3)n2)cc1,12.6µM*,2.24µM*,2µM*,?,12µM*
COc1ccc(-c2ccc(-c3noc(-c4cccs4)n3)c(OC)n2)cc1,12.3%,16.3%,28.1%,?,-14.0%
COc1ccccc1N1CC(C)(C)C(=O)N(C(=O)c2ccc(Cl)cc2)C1=S,nt,-7.3%,2.0%,-9.2%,5.1%
CCN(CC)CCOc1c(Br)ccc2c1sc1nc3n(c(=O)c12)CCC3,-29.3%,-1.5%,-3.0%,?,-1.8%
CCC(=O)c1ccc(OCC(=O)Nc2cccc(S(=O)(=O)N(C)c3ccccc3)c2)cc1,nt,-6.9%,-4.1%,0.8%,15.1µM*
O=C(NCCc1ccccc1)c1ccc2c(c1)N(Cc1ccc(Cl)cc1)C(=O)CS2,-48.4%,nt,nt,nt,-0.1%
Cc1cccc(-n2ncc3c(N4CCC5(CC4)OCCO5)ncnc32)c1,nt,2.82µM*,2.51µM*,?,6.75µM*
CC(=O)c1cc2c(cc1NC(=O)CSc1nc3ccccc3o1)OCO2,?,19.6%,?,10.3µM*,-0.5%
Cc1nn(-c2ccc(Cl)c(Cl)c2Cl)c(=O)c2ccccc12,-12.3%,-2.7%,3.3%,-3.3%,2.4%
Cc1nn(Cc2c(F)c(F)c(F)c(F)c2F)c(C)c1NC(=O)c1cccc(COc2ccccc2Cl)c1,10µM*,0.501µM*,0.355µM*,?,6.01µM*
Cc1ccnc(NS(=O)(=O)c2ccc(NC(=O)c3cc(=O)c4ccc(C)c(C)c4o3)cc2)n1,-4.2%,nt,nt,nt,-15.9%
CCOc1ccc(-c2noc(CSc3nnc(-c4ccccc4)n3-c3ccccc3)n2)cc1,-15.2%,nt,nt,nt,1.9%
COc1ccc(-c2cccc(NS(=O)(=O)c3cc(C)ccc3OC)c2)nn1,nt,nt,nt,nt,-9.8%
O=Nc1c(-c2c(O)[nH]c3cc(Br)ccc23)[nH]c2ccccc12,15.8µM*,2.91µM*,3.66µM*,?,9.53µM*
COC(=O)c1sccc1NC(=O)Nc1cccc(C)c1C,nt,1.4%,2.9%,2.2%,-18.5%
